Reference: PubChem BioAssay (NCI)
About 79,000 compounds went through this panel and 15% of them were active in at least one assay; those are over-represented in the sample as a whole. Values without a mark were called inactive. Calls of active or inactive are those of the source. Rule as the data show it: active = growth inhibition above about 70%; inactive = the rest.

Tests used:
[1] = NCI Yeast Anticancer Drug Screen. Data for the rad50 strain (AID 155);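 also: 0% = growth of vehicle-only cultures of the same strain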; details: S. cerevisiae rad50 strain growth inhibition; at 50.0 µM; stronger effect = higher value
How it was run: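 Yeast carrying a defined DNA repair defect were exposed to test compounds, and growth was compared with vehicle-treated controls to give percent inhibition.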

[2] = NCI Yeast Anticancer Drug Screen. Data for the mec2-1 strain (AID 157); details: S. cerevisiae mec2-1 strain, at 50.0 µM, stronger effect = higher value
How it was run: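 mec2-1 yeast strain, carrying an alteration in DNA damage repair or cell cycle control, was exposed to compounds; growth inhibition was measured relative to vehicle-treated controls.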

[3] = NCI Yeast Anticancer Drug Screen. Data for the sgs1 mgt1 strain (AID 161);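 also: 0% = growth of cultures given vehicle only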; details: S. cerevisiae sgs1 mgt1 strain, at 50.0 µM, stronger effect = higher value
How it was run: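 Compounds are added to genetically altered yeast, and growth is compared with cultures given vehicle alone to give percent inhibition.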

[4] = NCI Yeast Anticancer Drug Screen. Data for the cln2 rad14 strain (AID 165);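 also: 0% = growth equal to vehicle treated cultures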; details: S. cerevisiae cln2 rad14 strain, at 50.0 µM, stronger effect = higher value
How it was run: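 Yeast carrying cln2 and rad14 alterations (cell cycle control and DNA damage repair) were exposed to compounds. Growth inhibition was measured against vehicle-treated controls.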

[5] = NCI Yeast Anticancer Drug Screen. Data for the bub3 strain (AID 167); details: S. cerevisiae bub3 mutant strain, at 50.0 µM, stronger effect = higher value
How it was run: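 Compounds were applied to a genetically altered yeast strain carrying a cell-cycle control defect. Growth inhibition was scored against vehicle-treated controls.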

[6] = NCI Yeast Anticancer Drug Screen. Data for the mlh1 rad18 strain (AID 175); details: S. cerevisiae mlh1 rad18 strain growth inhibition; at 50.0 µM; stronger effect = higher value
How it was run: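 Growth inhibition of the yeast strain was measured after compound exposure and expressed relative to vehicle-treated controls. The strain carries defined defects in DNA damage repair.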

| Compound | growth inhibition [1] | growth inhibition [2] | growth inhibition [3] | growth inhibition [4] | growth inhibition [5] | growth inhibition [6] |
| --- | --- | --- | --- | --- | --- | --- |
| N#Cc1nc(/C=C/c2nc(C#N)c(N)o2)oc1N | -34.5% | -28.7% | -5.25% | 9.25% | 8.4% | -0.95% |
| O=C(NN1C(=O)CSC1c1ccccc1F)c1ccncc1 (stereo not given) | 11.2% | 6.25% | 21.6% | 7.7% | 11.9% | 19.5% |
| C/C(CCC(=O)O)=N\NC(=O)COc1ccc(Cl)cc1Cl | 31.4% | -0.15% | 18.6% | 12.1% | 14.8% | 13.8% |
| CC(=O)Nc1ccc2c(Br)ccc3c2c1CC3 | 0.8% | -1.55% | 4.3% | 0.6% | 6.6% | -4.45% |
| Oc1cccc2ccc(Br)nc12 | -10.1% | 15.2% | 7.25% | 4.9% | 5.45% | -3.25% |
| NC(Cc1cccc(F)c1)C(=O)O (stereo not given) | -1.3% | -30.1% | 6.7% | -12.4% | -9.1% | 10% |
| CCOC(=O)/C(C#N)=C/C=C1C=CN(C)C=C1 | 8.95% | -4.4% | -1.4% | -30.9% | 0.1% | -10.1% |
| COc1ccc2c(=O)c(-c3ccc(OC)c(OC)c3)c(C)oc2c1 | -0.7% | -1.5% | 13.1% | 7.5% | -31.4% | -4.85% |
| Cc1ccc(C(=O)/C=C(\C(=O)c2ccccc2)c2ccccc2)cc1C | 12.5% | 14.8% | 1.85% | 11.7% | 11.3% | 9.65% |
| CCC1(CC)C(=O)N(C(=O)c2ccccc2)N(C(=O)c2ccc(Cl)cc2)C1=O | 20.9% | 18.7% | 34.5% | 32.5% | 46.8% | -79.8% |
| COc1ccc2nc3cc(Cl)ccc3c(NCCCNCCCNc3c4ccc(Cl)cc4nc4ccc(OC)cc34)c2c1 | -10.3% | -16.5% | -9.1% | 3.5% | -6% | -23.1% |
| CC1CC[C@@]23CCC4(C)[C@@](C=CC5[C@@]6(C)CCC(=O)C(C)(C)C6CC[C@]54C)(OC2=O)[C@@H]3[C@H]1C (stereo not given in full) | -14.8% | -17.6% | -14.7% | -15.1% | -14.5% | -8.15% |
| COc1ccc(NC(=O)Oc2ccc(C#N)cc2)cc1 | -1.3% | -16.1% | 5.5% | 8.3% | 10.4% | -1.55% |
| O=C(O)CCC(=O)Oc1ccccc1 | -17.6% | 11.2% | 13.2% | 31.6% | 9.6% | 44.5% |
| CCOP(=O)(OCC)/C(C#N)=C\c1ccc(N(C)C)cc1 | 13.5% | 6.3% | 10.2% | -13.7% | 6.35% | -0.65% |
| COC(=O)C1CN(c2ccccc2)CCC1=O (stereo not given) | -28.9% | -31.8% | -0.55% | -35.7% | -10.3% | -12.7% |
| N/C(=N\OC(=O)Nc1cccc(Cl)c1)C(Cl)(Cl)Cl | 96.8% (active) | 99.5% (active) | 99.5% (active) | 96.3% (active) | 99.2% (active) | 99% (active) |
| OC(C/C=N/N=C/CC(O)(C(F)(F)Cl)C(F)(F)Cl)(C(F)(F)Cl)C(F)(F)Cl | 36% | 28.3% | 31.7% | 35.2% | 34.5% | 34.1% |
| CN=C1Nc2ccc(Cl)cc2C(c2ccccc2)=NN1C | 10% | -19.4% | 2.9% | 11.3% | 6.85% | -12.6% |
| Nc1nnc(Sc2n[nH]c(=O)[nH]c2=O)s1 | -8.8% | -2.6% | -14.3% | -0.2% | -4.9% | -8.05% |
